SMILES strings stand for the structures. Inconclusive results are not listed. Activity calls are given as the source filed them. Calls follow the shape of the dose curve; as a rule, active = well fitted curve in the direction sought with a large enough effect; inconclusive = small, poorly fitted or top-dose-only effect, or another doubt; inactive = no such curve, though single readings can be large; an effect the other way counts as inactive or inconclusive. Starred links: 1 amine or outer side, 2 acyl side, 3 side chain; linkers in the order of their positions; H or OH if unused. Positions of bridges follow the written chain, without caps; N, C: chain ends. Non-standard residues stand in square brackets, D forms with d. Residues, ends and D or L forms follow the SMILES beside them. ξ: configuration not given here. *: point of attachment. X3 = C[C@@H](Oc1ccc([C@H](N[*:1])C(=O)[*:2])cc1)[C@]1(/C=C\C(=O)[*:3])CO1; d(aIle) = CC[C@H](C)[C@@H](N)C(=O)O; X2 = CC(C)[C@@H](O)C(C)C(=O)*; ξNMeF = CNC(Cc1ccccc1)C(=O)O; ξT = CC(O)C(N)C(=O)O; ξS = NC(CO)C(=O)O

The values below come from PubChem BioAssay (NCATS).

Experiment [1] can be described thus: HPAF-II 24hr Apoptosis Induction qHTS against the NCATS CANVASS Library (AID 1347356). In a few lines:
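Luminescent caspase-3/7 signal (DEVD substrate, Caspase-Glo) served as read-out, taken 15 min after reagent addition to HPAF-II cells exposed 24 h to compounds.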

Experiment [2] can be described thus: HEK293 18hr Apoptosis Induction qHTS against the NCATS CANVASS Library (AID 1347357). The gist of the method:
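Caspase-3/7 luminescence (DEVD substrate, Caspase-Glo) after 18 h compound exposure of HEK293 cells, 500 cells/well; 11-point series; doxorubicin titration as control.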
(qHTS replaces the single test concentration by a dilution series.)

A short description of experiment [3]: HPAF-II 12hr Apoptosis Induction qHTS against the NCATS CANVASS Library (AID 1347358). The gist of the method:
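500 HPAF-II cells/well; cmpds 11-pt; 12 hr, 37 degrees C/5% CO2; Caspase-Glo 3/7 added, 15 min RT dark; luminescence read. Doxorubicin titration as control.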

The nature of experiment [4]: HPAF-II 18hr Apoptosis Induction qHTS against the NCATS CANVASS Library (AID 1347360). The gist of the method:
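Caspase-Glo 3/7 luminescence (DEVD substrate) after 15 min RT; HPAF-II, 500 cells/well, 18 h compound exposure at 37 degrees C, qHTS series; doxorubicin control 0.1nM - 4uM.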

Experiment [5] is described as follows: HEK293 12hr Apoptosis Induction qHTS against the NCATS CANVASS Library (AID 1347361). The gist of the method: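 500 HEK293 cells/well; cpds pin-transferred, 11-pt conc series; 12 h, 37 degrees C/5% CO2; Caspase-Glo 3/7 added, 15 min RT dark; luminescence.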
The target of experiment [6] is Luciferin 4-monooxygenase (Photinus pyralis) (UniProt P08659). Kind of experiment: Firefly luciferase counterscreen qHTS: Assay Interference Panel against the NCATS CANVASS Library (AID 1347363). Also: potency is read from the fitted curve at half-maximal effect. In a few lines:
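Purified P. pyralis luciferase was added to compounds (11-point series) preincubated 15 min at room temperature with substrate containing 0.013 mM D-luciferin and 0.013 mM ATP; luminescence was read after 5 min.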

Experiment [7] is described as follows: qHTS for ATAD5 Agonist screened against the NCATS CANVASS Library (AID 1347367). In a few lines: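 Luminescence read-out: ATAD5-driven luciferase in stably transfected HEK 293T cells, which rises post-transcriptionally with DNA damage. Cells were exposed 16hr at 37C to test compound; a CellTiter-Fluor fluorescence read (1hr) measured viability first.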
For experiment [8], the target named is Nuclear receptor subfamily 1 group I member 3 (Homo sapiens) (UniProt Q14994). Kind of experiment: qHTS for Constitutive Androstane Receptor (CAR) Agonist screened against the NCATS CANVASS Library (AID 1347373).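 Also: every well also contained 1.5 µM PK11195 alongside the test compound.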 Also: potency is read from the fitted curve at half-maximal effect. In a few lines:
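HepG2-hCAR-CYP2B6 cells, 2500/well, attached 4hr; cpd + PK11195 1.5uM final; 24hr 37C 5% CO2. CellTiter-Fluor viability read, then ONE-Glo luminescence for CAR activation.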

Experiment [9] can be described thus: qHTS for Hypoxia signaling pathway (HIF-1) agonists against the NCATS CANVASS Library (AID 1347375). In a few lines: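 ME-180 HRE-bla reporter cells; 2,000/well, 0.5% dialyzed FBS; cpd added after 5 h, 17 h 37C/5% CO2; CCF4-AM 2 h RT; FRET 460/530 nm; CellTiter-Glo viability same wells, 30 min.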
The nature of experiment [10]: DH5-alpha competent E. coli microbial cell viability qHTS against the NCATS CANVASS Library (AID 1347377). The following applies: outcome: dose series up to 46.1 µM unless noted. In a few lines: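 qHTS, 11-pt; E. coli DH5-alpha, 0.2 OD; o/n 37C/5% CO2; BacTiter-Glo, 20 min RT; luminescence.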
Experiment [11] in a line: qHTS for H2AX Agonists against the NCATS CANVASS Library (AID 1347378). Also: potency is read from the fitted curve at half-maximal effect. In a few lines:
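TR-FRET readout (ex 320 nm, em 665/620 nm ratio) of phospho-H2AX (S139) in CHO-K1 lysates. Cells treated 3 hr at 37C with compound titration, 0.76% DMSO; lysis 30 min, antibody detection 24 hr at RT.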

Experiment [12] in a line: Inflammasome Signaling qHTS Counterscreen: IL-1-beta AlphaLISA counterscreen against the NCATS CANVASS Library (AID 1347381).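 Also: cell-free check with purified IL-1β in medium and no THP-1 cells; series mostly up to about 57 µM.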 The gist of the method: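 Cell-free interference check: compounds added to medium spiked with 4 pg purified IL-1β. Anti-IL-1β acceptor beads (6 ug/mL) with 0.6 nM biotinylated antibody added for 1 h at RT, then streptavidin donor beads (24 ug/mL) for 30 min in the dark. AlphaLISA read at 680/615 nm.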

Experiment [13] is described as follows: Cytotoxicity qHTS for assessment of Hepg2 cells membrane integrity screened against the NCATS CANVASS Library (AID 1347387). In a few lines:
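qHTS, 11-pt conc. series, 0.59 nM - 46 uM final; HepG2 2000 cells/well, overnight attachment; 5 hr compound exposure 37C/5% CO2; CytoTox-ONE, 10 min RT; fluorescence ex560/em590 = LDH from damaged membranes.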

Experiment [14] can be described thus: qHTS for activators of dead-cell proteases activity screened against the NCATS CANVASS Library (AID 1347392).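 Also: luminescence from protease leaking out of membrane-damaged cells cleaving impermeant substrate; rising signal means more cytotoxicity.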 The gist of the method: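 HepG2 cells (2000/well) attached 18 h at 37C, then exposed 5 h to compounds (11-point qHTS). Dead-cell protease activity read as luminescence from cell-impermeant AAF-aminoluciferin substrate after 15 min at room temperature.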

The nature of experiment [15]: J3T Cancer Cell Toxicity qHTS against the NCATS CANVASS Library (AID 1347371). Also: potency is read from the fitted curve at half-maximal effect. The gist of the method:
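Cells plated at 500 per well, compounds pin-transferred, plates incubated 72 hr at 37C, then CellTiterGlo added and luminescence read to measure ATP content.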

Sequence of Luciferin 4-monooxygenase (Photinus pyralis) (P08659 whole entry, looked up): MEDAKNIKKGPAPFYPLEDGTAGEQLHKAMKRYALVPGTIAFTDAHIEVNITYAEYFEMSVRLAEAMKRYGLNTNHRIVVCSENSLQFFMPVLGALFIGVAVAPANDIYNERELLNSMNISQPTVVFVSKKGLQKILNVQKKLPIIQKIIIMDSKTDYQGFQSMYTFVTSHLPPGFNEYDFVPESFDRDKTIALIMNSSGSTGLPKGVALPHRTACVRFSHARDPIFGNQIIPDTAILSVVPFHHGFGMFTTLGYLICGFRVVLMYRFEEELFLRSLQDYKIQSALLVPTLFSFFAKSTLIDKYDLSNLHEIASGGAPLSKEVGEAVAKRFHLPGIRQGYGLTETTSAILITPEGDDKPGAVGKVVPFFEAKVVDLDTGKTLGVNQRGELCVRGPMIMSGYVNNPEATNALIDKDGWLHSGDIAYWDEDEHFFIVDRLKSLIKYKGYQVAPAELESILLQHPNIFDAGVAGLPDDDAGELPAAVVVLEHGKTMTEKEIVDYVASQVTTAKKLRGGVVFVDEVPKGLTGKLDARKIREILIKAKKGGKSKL
Sequence of Nuclear receptor subfamily 1 group I member 3 (Homo sapiens) (Q14994 whole entry, looked up): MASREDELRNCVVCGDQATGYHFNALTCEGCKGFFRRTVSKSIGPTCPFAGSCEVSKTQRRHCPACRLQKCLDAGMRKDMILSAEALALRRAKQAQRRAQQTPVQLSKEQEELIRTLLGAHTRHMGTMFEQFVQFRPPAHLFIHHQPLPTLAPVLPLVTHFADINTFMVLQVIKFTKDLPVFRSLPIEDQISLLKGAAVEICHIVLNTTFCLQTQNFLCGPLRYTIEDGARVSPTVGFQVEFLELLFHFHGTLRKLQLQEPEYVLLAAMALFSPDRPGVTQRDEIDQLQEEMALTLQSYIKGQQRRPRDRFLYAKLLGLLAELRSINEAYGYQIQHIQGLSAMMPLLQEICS

Take `CC[C@@H]1CN2CCc3c([nH]c4cccc(OC)c34)[C@@H]2C[C@@H]1/C(=C\OC)C(=O)OC`: the outcome in experiment [1], in experiment [2], in experiment [3], in experiment [4], in experiment [5] and in experiment [9] was inactive. Moreover, the molecule was classed as inactive in experiment [10], in experiment [12], in experiment [13] and in experiment [14]. In addition, the Potency result in experiment [6], in experiment [7], in experiment [8] and in experiment [11] was “inactive” throughout.
As to `C=CC(C)(C)[C@@]12C[C@H]3C(=O)N/C(=C\c4cnc[nH]4)C(=O)N3[C@@H]1Nc1ccccc12`, the call in experiment [1], in experiment [2], in experiment [3], in experiment [4], in experiment [5] and in [9] was inactive. The molecule was classed as inactive in experiment [10], in [12], in experiment [13] and in [14]. For the same molecule, the Potency entry in experiment [6], in experiment [7], in [15], in [8] and in [11] was “inactive” each time.
In the case of `C/C(=C\[C@H](C)C(=O)C[C@H](O)CC1CC(=O)NC(=O)C1)[C@@H]1OC(=O)/C=C/CC/C=C/C=C/[C@@H]1C`, the molecule was called inactive in [1], in experiment [2], in [3], in [4], in experiment [5] and in experiment [9]. Further, the call in experiment [10], in experiment [12], in experiment [13] and in experiment [14] was inactive. The Potency result in [6], in [7] and in [8] was “inactive” each time. In addition, the Potency in experiment [15] is 0.264 µM (active).
For the molecule `C[N+](C)(C)CCc1c[nH]c2ccccc12`, the molecule was called inactive in experiment [1], in experiment [2], in experiment [3], in experiment [4], in experiment [5] and in experiment [9]. The molecule was called inactive in experiment [10], in experiment [12], in experiment [13] and in [14]. The Potency entry in [6], in [7], in experiment [15], in experiment [8] and in experiment [11] was “inactive” throughout.
`C[C@]12CC(O)C3[C@@H](CC[C@@H]4C[C@@H](O)CC[C@]34CO)[C@@]1(O)CC[C@@H]2C1=CC(=O)OC1` (some centres not stated): the call in experiment [1], in experiment [2], in experiment [3], in [4], in experiment [5] and in experiment [9] was inactive. Further, the outcome in experiment [10], in experiment [12], in [13] and in [14] was inactive. The Potency result in experiment [6], in experiment [7], in experiment [8] and in experiment [11] was “inactive” in each case. In [15], the Potency is 10.5 µM (active).
`CCCC[C@@H]1CC[C@H]2CCCC(CCCO)N12` (some centres not stated): the molecule was classed as inactive in [1], in experiment [2], in experiment [3], in experiment [4], in experiment [5] and in experiment [9]. The call in experiment [10], in [12], in experiment [13] and in experiment [14] was inactive. Moreover, the Potency entry in [6], in experiment [7], in [15], in experiment [8] and in [11] was “inactive” in each case.
Regarding `c1ccc2nc3c(cc2c1)[nH]c1ccccc13`, the molecule was called inactive in experiment [1], in experiment [2], in [3], in experiment [4], in experiment [5] and in experiment [9]. For the same molecule, the outcome in experiment [10], in [12], in [13] and in experiment [14] was inactive. For the same molecule, the values for the Potency in [6] and in experiment [8] were 1.72 µM (active) and 18.6 µM (active), respectively. Moreover, the Potency entry in experiment [7], in experiment [15] and in experiment [11] was “inactive” in each case.
As for `CO[C@@H](/C=C/CC/C=C/C(=O)O)[C@@H](O)[C@H](C)/C=C(\C)[C@H](O)[C@H](C)C(=O)CCCC1CC(=O)NC(=O)C1`, the outcome in experiment [1], in experiment [2], in experiment [3], in experiment [4], in experiment [5] and in [9] was inactive. Moreover, the result in experiment [10], in experiment [12], in [13] and in [14] was inactive. In addition, the Potency entry in [6], in experiment [7], in experiment [15], in [8] and in experiment [11] was “inactive” in each case.
For the molecule `CC[C@H](C)[C@H]1NC(=O)[C@@H](NC(=O)C(C)[C@H](O)C(C)C)[C@@H](C)OC(=O)C2COC(=O)CNC(=O)/C=C\[C@]3(CO3)[C@@H](C)Oc3ccc(cc3)[C@H](NC1=O)C(=O)N(C)C(Cc1ccccc1)C(=O)NC(C(C)O)C(=O)N2` (some centres not stated) (X2-T[d(aIle)][X3][ξNMeF][ξT][ξS]; ester 1-C; linker 3-6 via G), the call in [1], in [2], in experiment [3], in experiment [4], in [5] and in experiment [9] was inactive. Further, the molecule was classed as inactive in [10], in [12], in [13] and in experiment [14]. Also, the Potency result in experiment [6], in experiment [7], in experiment [15], in [8] and in experiment [11] was “inactive” throughout.
In the case of `C=C(C)[C@H]1C(=O)c2c3c(cc4c5c(n1c24)[C@@]1(C)[C@@H](CC[C@H]2[C@](C)(/C=C/C=C(\C)C(=O)O)[C@@H](O)CC[C@@]21C)C5)C1=CC(C)(C)OC(C)(C)[C@H]1[C@@H]3O`, the result in experiment [2], in [5], in experiment [10] and in [12] was inactive. Further, the Potency entry in experiment [6], in experiment [7], in experiment [15] and in experiment [8] was “inactive” each time. Besides, in [11], the Potency was 13.7 µM (active).
Turning to `CC(C)CC1C(=O)O[C@H](C(C)C)C(=O)N(C)C(CC(C)C)C(=O)O[C@@H](C(C)C)C(=O)N(C)C(CC(C)C)C(=O)O[C@H](C(C)C)C(=O)N(C)C(CC(C)C)C(=O)O[C@@H](C(C)C)C(=O)N1C` (some centres not stated), the call in [1], in experiment [2], in experiment [3], in experiment [4], in experiment [5] and in experiment [9] was inactive. Moreover, the molecule was called inactive in experiment [10], in [12], in [13] and in experiment [14]. Besides, the Potency result in experiment [6], in experiment [7], in [15], in experiment [8] and in [11] was “inactive” each time.
